This is a sample that favours compounds with a hit; in the whole collection about 2.9% have one here.
EBNA-1 inh: blocks EBNA-1 binding to DNA | EBNA-1 DNA binding, fluorescence polarization | inhibition, % at 14.8 µM | 300,000 compounds, 0.34% hits | AID 1950; in the data active = inhibition above about 28%
PAFAH2 FP inh: PAFAH2 (human) inhibition; Q99487; recombinant PAFAH2, FP-rhodamine activity probe, fluorescence polarization; inhibition, % at 3.39 µM; 340,000 compounds, 0.99% hits; AID 492956;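 active = inhibition above the mean over all tested compounds plus 3 SD, cut at about 30% in these data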;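 note: inhibitors block probe labeling of enzyme so polarization drops; 0% = enzyme with DMSO and 100% = wells lacking PAFAH2 protein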
pPAFAH inh: pPAFAH (human) enzyme inhibition. Q13093. recombinant pPAFAH, FP-rhodamine probe fluorescence polarization. inhibition, % at 3.39 µM. AID 463082. 330,000 compounds, 1.5% hits;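 active = inhibition above the mean inhibition across the screen plus 3 SD, cut at about 25% in these data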;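 note: inhibitors block binding of the rhodamine activity-based probe so polarization drops; 0% = enzyme with DMSO and 100% = wells lacking pPAFAH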
Target sequence (Q13093 whole entry, looked up): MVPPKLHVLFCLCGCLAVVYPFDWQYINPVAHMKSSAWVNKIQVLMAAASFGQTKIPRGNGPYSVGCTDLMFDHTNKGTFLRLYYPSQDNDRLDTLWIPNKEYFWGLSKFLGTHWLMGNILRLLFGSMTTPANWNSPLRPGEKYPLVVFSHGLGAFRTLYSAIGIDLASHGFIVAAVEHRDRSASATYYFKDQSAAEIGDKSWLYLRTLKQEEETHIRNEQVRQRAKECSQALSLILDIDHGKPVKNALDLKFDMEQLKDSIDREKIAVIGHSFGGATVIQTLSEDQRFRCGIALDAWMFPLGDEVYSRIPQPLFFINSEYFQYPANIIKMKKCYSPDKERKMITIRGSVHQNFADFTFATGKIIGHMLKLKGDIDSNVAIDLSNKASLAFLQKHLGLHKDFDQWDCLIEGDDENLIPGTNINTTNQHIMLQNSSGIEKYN
ZTA counter: blocks Epstein-Barr virus ZTA, an EBNA-1 counter-screen; P03206; ZTA-DNA binding, fluorescence polarization; inhibition, % at 11 µM; 320,000 compounds, 0.15% hits; AID 2234; in the data active = inhibition above about 33%
PAFAH1B3 inh: blocks human PAF acetylhydrolase 1B catalytic subunit 3; recombinant PAFAH1B3, FP-rhodamine probe, fluorescence polarization; AID 492972; inhibition, % at 3.39 µM; 340,000 compounds, 0.28% hits;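 active = inhibition above the screen-wide average of all tested compounds plus 3 SD, cut at about 25% in these data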;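 note: 0% = enzyme with DMSO only and 100% = wells lacking PAFAH1B3 protein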
PAFAH1B2 FP inh: blocks human PAF acetylhydrolase 1b catalytic subunit 2; inhibition, % at 3.39 µM; P68402; 340,000 compounds, 1.2% hits; recombinant PAFAH1B2, FP-rhodamine activity probe, fluorescence polarization;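 active = inhibition above the mean of all tested compounds plus 3 SD, cut at about 24% in these data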;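 note: 0% = enzyme with DMSO and 100% = wells lacking PAFAH1B2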
Target sequence (P68402 whole entry, looked up): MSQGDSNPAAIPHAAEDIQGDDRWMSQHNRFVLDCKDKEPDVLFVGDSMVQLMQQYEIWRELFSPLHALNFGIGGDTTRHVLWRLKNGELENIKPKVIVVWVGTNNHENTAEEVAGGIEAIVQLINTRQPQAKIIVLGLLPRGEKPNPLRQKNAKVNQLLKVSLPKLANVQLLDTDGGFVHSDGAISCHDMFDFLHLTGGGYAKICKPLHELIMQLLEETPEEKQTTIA
PAFAH2 confirm: PAFAH2 (human) inhibition, confirmed. recombinant PAFAH2, FP-rhodamine activity probe, fluorescence polarization. 2,300 compounds, 65% hits. inhibition, % at 3.39 µM. shares compounds with PAFAH2 FP inh. AID 493030;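 active = mean inhibition over three repeats above a set limit taken from the earlier primary screen, cut at about 30% in these data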;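 note: inhibitor blocks binding of rhodamine activity probe so polarization falls; 0% = enzyme with DMSO and 100% = wells lacking PAFAH2 protein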
Starred values were filed as active, the others as inactive.

For CS(=O)(=O)c1nc(S(=O)(=O)c2ccc(Cl)cc2)c(N2CCOCC2)s1 the results were EBNA-1 inh 2.0, PAFAH2 FP inh 4.8, pPAFAH inh 2.6, ZTA counter -0.5, PAFAH1B3 inh 5.7 and PAFAH1B2 FP inh 0.6.
Screening COc1ccccc1CNC(=O)COC(=O)c1ccc(Cl)c(N)c1 returned EBNA-1 inh 4.4, PAFAH2 FP inh 33.0*, pPAFAH inh 16.0, ZTA counter -4.4, PAFAH1B3 inh 0.7, PAFAH1B2 FP inh -1.2 and PAFAH2 confirm 35.0*.
Screening CSc1ccc(Cl)c(C(=O)OCC(=O)NCC(C)C)c1 returned EBNA-1 inh 2.8, PAFAH2 FP inh 43.1*, pPAFAH inh 3.3, ZTA counter 16.8, PAFAH1B3 inh -0.2, PAFAH1B2 FP inh -0.9 and PAFAH2 confirm 30.0*.
Screening Oc1[nH]c2ccccc2c1N=Nc1nc2ccccc2s1 returned EBNA-1 inh 4.2, PAFAH2 FP inh 51.6*, pPAFAH inh 7.6, ZTA counter -6.4, PAFAH1B3 inh -3.5, PAFAH1B2 FP inh 7.1 and PAFAH2 confirm 19.6.
COc1ccccc1/C=C/C=N/NC(=O)c1ccccn1 was read as EBNA-1 inh -4.8, PAFAH2 FP inh 0.4, pPAFAH inh 0.1, ZTA counter 4.2, PAFAH1B3 inh 1.5 and PAFAH1B2 FP inh -3.9.
For C/C=C/C(=O)OCC(=O)Nc1cc(-c2cc(C)c(C)cc2C)nn1-c1ccccc1 the results were EBNA-1 inh -5.4, PAFAH2 FP inh 40.8*, pPAFAH inh -5.4, ZTA counter -10.6, PAFAH1B3 inh -4.3, PAFAH1B2 FP inh -0.6 and PAFAH2 confirm 30.2*.
`CCCCc1cc(=O)oc2cc(O)ccc12` gave EBNA-1 inh -9.6, PAFAH2 FP inh 0.1, pPAFAH inh 3.2, ZTA counter -12.7, PAFAH1B3 inh -1.7 and PAFAH1B2 FP inh 2.3.
For CC1(NC(=O)NCCCCCCNC(=O)NC2(C)CCS(=O)(=O)C2)CCS(=O)(=O)C1 (centres undefined) the results were EBNA-1 inh 3.3, PAFAH2 FP inh 44.5*, pPAFAH inh 2.5, ZTA counter -11.2, PAFAH1B3 inh 5.6, PAFAH1B2 FP inh -1.6 and PAFAH2 confirm 37.4*.
`CC1CN(C(=O)/C(C#N)=C2\N=C(NC(=O)c3ccc(F)cc3)c3ccccc32)CC(C)O1` (centres undefined) gave EBNA-1 inh 3.4, pPAFAH inh 0.0 and ZTA counter -2.0.
O=C(c1cccc(C(=O)N2CCN(c3ncccn3)CC2)c1)N1CCN(c2ncccn2)CC1 was read as EBNA-1 inh 2.3, PAFAH2 FP inh 1.1, pPAFAH inh 3.9, ZTA counter -16.8, PAFAH1B3 inh -1.2 and PAFAH1B2 FP inh -7.1.
For O=C(Cc1ccc(-c2ccccc2)cc1)Nc1ccccc1 the results were EBNA-1 inh -3.4, PAFAH2 FP inh 1.0, pPAFAH inh -0.8, ZTA counter -7.2, PAFAH1B3 inh 2.5 and PAFAH1B2 FP inh 4.4.
`CSc1sc(C(=O)Nc2ccc(F)cc2F)c2c1C=CCC2` gave EBNA-1 inh -3.3, pPAFAH inh 3.1 and ZTA counter 0.9.
For COCCn1c(=NC(=O)C2COc3ccccc3O2)sc2cc(S(N)(=O)=O)ccc21 (centres undefined) the results were EBNA-1 inh -9.5, PAFAH2 FP inh 0.2, pPAFAH inh -1.0, ZTA counter 1.5, PAFAH1B3 inh 1.1 and PAFAH1B2 FP inh 2.8.
Nc1ccc(C(=O)OCC(=O)NC2CC2)cc1[N+](=O)[O-] was read as EBNA-1 inh -1.1, PAFAH2 FP inh 59.3*, pPAFAH inh -0.3, ZTA counter 17.2, PAFAH1B3 inh 1.6, PAFAH1B2 FP inh 6.2 and PAFAH2 confirm 47.8*.
C=C(C)c1cccc(C(C)(C)NC(=O)Nc2ccc(C(C)=O)cc2)c1 was read as EBNA-1 inh 2.5, PAFAH2 FP inh -12.4, pPAFAH inh -3.6, ZTA counter 2.2, PAFAH1B3 inh -1.2 and PAFAH1B2 FP inh 4.4.
For CCN(CC)CCNc1oc(-c2ccccc2)nc1S(=O)(=O)c1ccccc1 the results were PAFAH2 FP inh 2.0, pPAFAH inh 3.2, PAFAH1B3 inh 5.0 and PAFAH1B2 FP inh 4.4.
For CCc1nnc(NC(=O)CSc2nnc(-c3ccccc3NC(=O)c3ccccc3)o2)s1 the results were EBNA-1 inh -5.6, PAFAH2 FP inh 33.6*, pPAFAH inh -0.5, ZTA counter -2.2, PAFAH1B3 inh 3.3, PAFAH1B2 FP inh 3.7 and PAFAH2 confirm -2.9.
Screening COC(=O)c1ccc(OCC(=O)c2ccc(O)cc2O)cc1 returned EBNA-1 inh 12.1, PAFAH2 FP inh 5.6, pPAFAH inh 5.8, ZTA counter 7.9, PAFAH1B3 inh 10.5 and PAFAH1B2 FP inh 8.6.
`COc1ccccc1CC(=O)Nc1ccccc1O` gave EBNA-1 inh 2.1, PAFAH2 FP inh 58.4*, pPAFAH inh 2.3, ZTA counter 0.6, PAFAH1B3 inh 4.7, PAFAH1B2 FP inh -5.5 and PAFAH2 confirm 59.6*.
Screening NC(=O)c1ncn([C@@H]2O[C@H](CNCc3cccc(OC4CCCC4)c3)[C@@H](O)[C@H]2O)n1 returned PAFAH2 FP inh -5.1, PAFAH1B3 inh 9.6 and PAFAH1B2 FP inh 10.1.
For Oc1oc(-c2ccccc2)nc1C=NCc1ccccc1 the results were EBNA-1 inh -4.8, PAFAH2 FP inh 45.1*, pPAFAH inh 17.6, ZTA counter -5.6, PAFAH1B3 inh 11.2, PAFAH1B2 FP inh 4.5 and PAFAH2 confirm 37.3*.
Screening CCCCCCC[C@@H](C/C=C/CCC(=O)O)OC returned PAFAH2 FP inh -0.3, pPAFAH inh 10.6, PAFAH1B3 inh 7.6 and PAFAH1B2 FP inh 9.7.
CCN(CC)S(=O)(=O)c1ccc(Cl)c(NC(=O)COC(=O)c2cccn2C)c1 was read as EBNA-1 inh 2.0, PAFAH2 FP inh 30.6*, pPAFAH inh 19.9, ZTA counter -13.5, PAFAH1B3 inh 3.2, PAFAH1B2 FP inh 6.1 and PAFAH2 confirm 21.1.
`Cc1c(N)cccc1-c1nc2ccccc2[nH]1` gave EBNA-1 inh -1.5, PAFAH2 FP inh 2.1, pPAFAH inh -0.6, ZTA counter -2.5, PAFAH1B3 inh -5.9 and PAFAH1B2 FP inh 6.0.
CCOc1ccc(NC(=O)COC(=O)C2C3CC4OC(=O)C2C4C3)cc1 (centres undefined) was read as EBNA-1 inh -4.3, PAFAH2 FP inh 47.1*, pPAFAH inh -1.9, ZTA counter 6.4, PAFAH1B3 inh 1.6, PAFAH1B2 FP inh 0.7 and PAFAH2 confirm 40.2*.
Screening COc1cccc(NC(=O)COC(=O)/C=C/c2c(C)nn(-c3ccccc3)c2C)c1 returned PAFAH2 FP inh 78.3*, pPAFAH inh 2.4, ZTA counter 5.5, PAFAH1B3 inh -2.6, PAFAH1B2 FP inh -8.6 and PAFAH2 confirm 80.3*.

Assay outcomes (PubChem BioAssay)
